Data published in PubChem BioAssay (NCATS).
Results filed as inconclusive are left out. Entries that show only a call come without a potency. A number with no mark means an inactive call. Active and inactive are the calls of the source. Calls follow the shape of the dose curve; as a rule, active = well fitted inhibition curve with a large enough effect; inconclusive = small, poorly fitted or top-dose-only effect; inactive = no such curve, though single readings can be large or run the other way.

The molecules below were run on Zika virus NS2B-NS3 protease (unlinked complex) (assay: Primary screen GU Rhodamine qHTS for Zika virus inhibitors: Unlinked NS2B-NS3 protease assay (AID 1347159; also: nearly all actives have a fitted effect of over 60% in size)). Settings: Recombinant ZIKV NS2B-NS3 protease, Rhodamine110 substrate fluorescence; series mostly up to 107 µM.
Method in brief: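 A qHTS format was used, with compound concentrations ranging up to 114 microM. Each compound was preincubated with 25 nM NS2B-NS3 protease, and the substrate was then added at 1.5 microM. Curves were fitted with a 4-parameter Hill model.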

SMILES	Potency
C/C=C(\C)C(=O)OC1CC2C(CC=C3CC(OC4CC(OC)C(OC5CC(OC)C(OC6OC(C)C(OC7OC(CO)C(O)C(O)C7O)C(OC)C6O)C(C)O5)C(C)O4)CCC32C)C2(O)CCC(C(C)=O)C12C (configuration not stated)	inactive
CN[C@H]1[C@H](O)[C@H](O[C@@H]2[C@@H](O)[C@H](O[C@H]3O[C@H]([C@H](C)O)[C@@H](O)[C@H](O)[C@H]3N)[C@@H](N)C[C@H]2N)OC[C@@]1(C)O	inactive
CC(CCc1ccc(O)cc1)O[C@@H]1O[C@H](CO[C@H]2OC[C@](O)(CO)[C@H]2O)[C@@H](O)[C@H](O)[C@H]1O (some centres not stated)	inactive
COC(=O)[C@@]12C(=O)C(C)C(=O)[C@]1(C)C(C)=C[C@H]1[C@]3(C=O)CC[C@H](OC(C)=O)C(C)(C)[C@H]3CC[C@@]12C (some centres not stated)	inactive
CCC(C)(C#N)O[C@@H]1O[C@H](CO)[C@@H](O)[C@H](O)[C@H]1O (some centres not stated)	inactive
COc1ccccc1CN[C@H]1C2CCN(CC2)[C@H]1C(c1ccccc1)c1ccccc1	inactive
CN1C(=O)N(c2ccc(C#N)c(C(F)(F)F)c2)C(=O)[C@]1(CO)c1ccccc1	inactive

What follows are molecules tested on Zika virus NS2B-NS3 protease (linked construct) (assay: Primary screen NINDS Rhodamine qHTS for Zika virus inhibitors (AID 1347160; also: nearly all actives have a fitted effect of over 55% in size; also: potency is read from the fitted curve at half-maximal effect)). Settings: purified NS2B-NS3 protease, Rhodamine110 substrate fluorescence; series mostly up to 57.1 µM.
Method in brief: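 Kinetic fluorescence (Ex 480 nm, Em 540 nm) over 15 min with 1.5 microM Rhodamine110 peptide and 25 nM linked protease.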

SMILES	Potency	activity change, negative = inhibition	outcome
C[C@@](O)(COc1ccc(C#N)cc1)C(=O)Nc1ccc(C#N)c(C(F)(F)F)c1	inactive	–	–
N#CC(OC1OC(COC2OC(CO)C(O)C(O)C2O)C(O)C(O)C1O)c1ccccc1 (configuration not stated)	inactive	–	–
C[C@H](NC(=O)Cc1cc(F)cc(F)c1)C(=O)N[C@@H]1N=C(c2ccccc2)c2ccccc2N(C)C1=O	inactive	–	–
COC1C(O)C(OC2CCC3(C=O)C(CCC4C3CCC3(C)C(C5=CC(=O)OC5)CCC43O)C2)OC(C)C1OC1OC(CO)C(O)C(O)C1O (configuration not stated)	inactive	–	–
C1=C2CCCN[C@H]2[C@@H]2C[C@H]1[C@H]1CCCCN1C2	inactive	–	–
C=C[C@H]1CN2CC[C@H]1C[C@@H]2[C@@H](O)c1ccnc2ccccc12	inactive	–	–
O=C1C[C@@H]2OCC=C3CN4CC[C@]56c7ccccc7N1[C@H]5[C@H]2[C@H]3C[C@H]46	inactive	–	–
CN1[C@H]2C[C@H](OC(=O)[C@H](CO)c3ccccc3)C[C@@H]1[C@@H](O)C2	inactive	–	–
CN1C(=O)c2ccccc2NC(=O)C1Cc1ccccc1 (configuration not stated)	inactive	–	–
COCC1OC(=O)c2coc3c2C1(C)C1=C(C3=O)C2CCC(=O)C2(C)CC1O (configuration not stated)	inactive	–	–
C=CC(C)(O)CC/C=C(\C)C(=O)O[C@H]1[C@H](O)[C@@H](CO)O[C@@H](OC(=O)[C@]23CCC(C)(C)CC2C2=CCC4[C@@]5(C)CC[C@H](O[C@@H]6O[C@H](CO[C@@H]7OC[C@H](O)[C@H](O)[C@H]7O[C@@H]7OC[C@@H](O)[C@H](O)[C@H]7O)[C@@H](O)[C@H](O)[C@H]6O)C(C)(C)C5CC[C@@]4(C)[C@]2(C)CC3)[C@@H]1OC1OC(C)C(O[C@@H]2OC[C@@H](O)[C@H](O[C@@H]3OC[C@@H](O)[C@H](O)[C@H]3O)[C@H]2O)C(O)C1O (some centres not stated)	–	33.2% [at 10.7 µM]	–
CN1C(=O)c2ccccc2NC(=O)[C@]12O[C@@H]2c1ccccc1	inactive	–	–
CC(C)(C)c1cc(C(C)(C)C)c2c(c1)C(O)(C(F)(F)F)C(=O)O2 (configuration not stated)	12.6 µM (active)	–	–
OCCCCC#Cc1cncc(OC[C@@H]2CCN2)c1	inactive	–	–
C[C@H]1O[C@@H](O[C@H]2C[C@@H](O)[C@]3(CO)C4C(CC[C@]3(O)C2)[C@@]2(O)CC[C@H](C3=CC(=O)OC3)[C@@]2(C)C[C@H]4O)[C@@H](O)[C@@H](O)[C@H]1O (some centres not stated)	inactive	–	–
C/C=C(\C)C(=O)O[C@H]1[C@H](OC(C)=O)[C@]2(CO)[C@H](O)[C@H](O)[C@]3(C)C(=CCC4[C@@]5(C)CC[C@H](O[C@@H]6O[C@H](C(=O)O)[C@@H](O)[C@H](O[C@@H]7OC[C@H](O)[C@H](O[C@@H]8OC[C@H](O)[C@H](O)[C@H]8O)[C@H]7O)[C@H]6O[C@@H]6O[C@H](CO)[C@@H](O)[C@H](O)[C@H]6O)C(C)(C)C5CC[C@]43C)[C@@H]2CC1(C)C (some centres not stated)	–	4.93% [at 10.7 µM]	–
Cc1cccc(NC(=O)N[C@@H]2N=C(c3ccccc3)c3ccccc3N(C)C2=O)c1	inactive	–	–
Cn1ncnc1COc1nn2c(-c3c(F)cccc3F)nnc2cc1C1CCC1	inactive	–	–

SMILES	Potency	activity change, negative = inhibition	outcome
COC1C(O)C(C)OC(OC2C(CO)O[C@@H](O[C@@H]3CC4CCC5C(CC[C@]6(C)[C@@H](C7=CC(=O)OC7)CC[C@]56O)[C@@]4(C)[C@H](O)C3)C(O)C2O)C1O (some centres not stated)	inactive	–	–
Oc1ccc2c3c1O[C@H]1[C@H](N(CCCl)CCCl)CC[C@@]4(O)[C@@H](C2)N(CC2CC2)CC[C@]314	–	–	inactive [at 10.7 µM]
CCc1c(C(=O)C(N)=O)c2c(OCC(=O)OC)cccc2n1Cc1ccccc1	inactive	–	–
COC1CC(OC2CCC3(C)C(=CCC4C3CCC3(C)C(C(C)OC5OC(COC6OC(CO)C(O)C(O)C6O)C(O)C(O)C5O)CCC43O)C2)OC(C)C1OC1OC(C)C(O)C(OC)C1O (configuration not stated)	inactive	–	–
COC1=CC(=O)O[C@@H](CCc2ccccc2)C1	inactive	–	–
COC1CC(OC2CCC3(C=O)C(CCC4C3CCC3(C)C(C5=CC(=O)OC5)CCC43O)C2)OC(C)C1OC1OC(CO)C(O)C(O)C1O (configuration not stated)	inactive	–	–
CCCN1CCO[C@H]2c3cc(O)ccc3OC[C@@H]21	inactive	–	–
CC(C)=C1CC[C@]23CO[C@H](C2)[C@@](O)(C(=O)O)CCC13 (some centres not stated)	inactive	–	–
Cc1c(Cl)cccc1S(=O)(=O)Nc1nc(CC(=O)N2CCN(C)CC2)cs1	inactive	–	–
COC1CC(O[C@H]2CC[C@]3(C=O)C4CC[C@]5(C)[C@@H](C6=CC(=O)OC6)CC[C@]5(O)[C@@H]4CC[C@]3(O)C2)OC(C)C1O[C@@H]1O[C@H](CO)[C@@H](O)[C@H](O)[C@H]1O (some centres not stated)	inactive	–	–
C/C=C(\C)C(=O)OC1CC2C(CC=C3CC(OC4CC(OC)C(OC5CC(OC)C(OC6OC(C)C(OC7OC(CO)C(O)C(O)C7O)C(OC)C6O)C(C)O5)C(C)O4)CCC32C)C2(O)CCC(C(C)=O)C12C (configuration not stated)	inactive	–	–
CN[C@H]1[C@H](O)[C@H](O[C@@H]2[C@@H](O)[C@H](O[C@H]3O[C@H]([C@H](C)O)[C@@H](O)[C@H](O)[C@H]3N)[C@@H](N)C[C@H]2N)OC[C@@]1(C)O	inactive	–	–
CC(CCc1ccc(O)cc1)O[C@@H]1O[C@H](CO[C@H]2OC[C@](O)(CO)[C@H]2O)[C@@H](O)[C@H](O)[C@H]1O (some centres not stated)	inactive	–	–
COC(=O)[C@@]12C(=O)C(C)C(=O)[C@]1(C)C(C)=C[C@H]1[C@]3(C=O)CC[C@H](OC(C)=O)C(C)(C)[C@H]3CC[C@@]12C (some centres not stated)	inactive	–	–
CCC(C)(C#N)O[C@@H]1O[C@H](CO)[C@@H](O)[C@H](O)[C@H]1O (some centres not stated)	inactive	–	–
COc1ccccc1CN[C@H]1C2CCN(CC2)[C@H]1C(c1ccccc1)c1ccccc1	inactive	–	–
CN1C(=O)N(c2ccc(C#N)c(C(F)(F)F)c2)C(=O)[C@]1(CO)c1ccccc1	inactive	–	–
